HT1080-NT tox: qHTS for induction of synthetic lethality in tumor cells producing 2HG: qHTS for the HT-1080-NT fibrosarcoma cell line | Potency, µM (top dose mostly 46.1 µM), for the others: at the top dose activity, negative = less viability, usual class: cytotoxic | HT-1080-NT fibrosarcoma viability, CellTiter-Glo ATP luminescence, 48 h | AID 686970, 2013 | actives 1.6% (n = 360,000);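 further: NT is the 2HG producing partner of a matched IDH1 knockdown line; potency means the concentration at half of the fitted maximal effect; 0% = DMSO-treated cells and -100% = media-only wells without cells; nearly all actives have a fitted effect of over 55% in size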
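Fibrosarcoma NT cells, 750 per well in 5% FBS RPMI, were exposed to compound for 48 hours. Viability: CellTiter-Glo luminescence.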
IL1B secr inh: qHTS for Inhibitors of Inflammasome Signaling: IL-1-beta AlphaLISA Primary Screen; THP-1 LPS/ATP IL-1B secretion, AlphaLISA, 16 h; active compounds read low; activity change, % at 57.5 µM; actives 4.7% (n = 360,000); AID 743279, 2014; in the data active means activity change below about -50%; inconclusive means mostly about -30% to -49%
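THP-1 cells pretreated 1 hr with compounds (up to 57.5 uM final), then stimulated with LPS (250 ng/mL final) plus ATP (1.25 mM final); secreted IL-1B measured by AlphaLISA after 16 hr, decreased signal indicating inhibition.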
DT40 TDP1 CPT: qHTS for Inhibitors of human tyrosyl-DNA phosphodiesterase 1 (TDP1): qHTS in cells in presence of CPT; chicken DT40 Tdp1-/-;hTDP1 cells + 20 nM CPT, ATP luminescence, 48 h; Potency, µM (titrated, usually from 46.2 µM), inactives show at the top dose activity change, negative = growth inhibition, most hits filed as inhibitors; actives 12% (n = 420,000); further: potency means the concentration at half of the fitted maximal effect; nearly all actives have a fitted effect of over 55% in size
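Chicken DT40 Tdp1-/- cells complemented with human TDP1, 400 cells/well, exposed to compounds plus 20 nM camptothecin for at least 48 h at 37 C; viability read as ATP content by CellTiter-Glo luminescence.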
HT1080 IDH1KD tx: qHTS for induction of synthetic lethality in tumor cells producing 2HG: qHTS for the HT-1080-IDH1KD cell line. actives 2% (n = 360,000). HT-1080 IDH1 knockdown viability, ATP luminescence, 48 h. Potency, µM (top dose mostly 46.1 µM), for inactives: at the top dose activity, negative = toxicity, actives largely listed as cytotoxic;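 further: potency means the concentration at half of the fitted maximal effect; 0% = DMSO wells and -100% = cell-free medium wells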
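IDH1KD HT-1080 cells, 750/well, RPMI + 5% FBS; compound pinned after 2 h settling; 48 h, 37 °C; CellTiter-Glo luminescence; % activity normalised to DMSO and no-cell wells; curves fitted, classed by r2 and efficacy.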
ELG1 repair inh: qHTS screen for small molecules that inhibit ELG1-dependent DNA repair in human embryonic kidney (HEK293T) cells expressing luciferase-tagged ELG1. HEK293T ELG1-luciferase reporter, luminescence, 16 h; DNA damage induced by 5-fluorouridine. Potency, µM (doses to about 46.1 µM), inactives show at the highest dose activity change, negative = inhibition, hits mostly inhibitors. actives 2.3% (n = 330,000). AID 504467, 2011; further: potency means the concentration at half of the fitted maximal effect; nearly all actives have a fitted effect of over 55% in size
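HEK293T cells expressing luciferase-tagged ELG1 (2,000/well) received 5-Fluorouridine plus compound or DMSO for 16 hr at 37 °C. Luciferase was read by ONE-Glo luminescence after 30 min at room temperature.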
TDP1 cell noCPT: qHTS for Inhibitors of human tyrosyl-DNA phosphodiesterase 1 (TDP1): qHTS in cells in absence of CPT; DT40 Tdp1-/- hTDP1 cells, no CPT, ATP luminescence, 48 h; Potency, µM (top dose mostly 46.2 µM), without a hit: top-dose activity change, negative = growth inhibition, most hits filed as inhibitors; actives 15% (n = 420,000); further: potency means the concentration at half of the fitted maximal effect; nearly all actives have a fitted effect of over 55% in size
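A cellular qHTS used chicken DT40 cells lacking endogenous Tdp1 but carrying stably transfected human TDP1. Compounds were applied without camptothecin, and cell growth kinetics were judged by ATP-dependent luminescence after ≥48 hr.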
Active calls of the source: *; ? = inconclusive; / = no result given; [ ] = another dose, or the depositor's remark. An excerpt weighted towards active compounds, which were near 19% of everything screened. Unless noted, the call rests on the fitted dose curve; in most records, active means well fitted curve in the direction sought with a large enough effect; inconclusive means small, poorly fitted or top-dose-only effect, or another doubt; inactive means no such curve, though single readings can be large; an effect the other way counts as inactive or inconclusive. Unless noted, on the % scale 0 is the no-effect control and ±100 the full control effect.

SMILES	HT1080-NT tox	IL1B secr inh	DT40 TDP1 CPT	HT1080 IDH1KD tx	ELG1 repair inh	TDP1 cell noCPT
CC(C)(C)NC(=O)C(c1ccc(Cl)cc1)N(Cc1ccco1)C(=O)CCl (stereo unspecified)	0%	?	4.6µM*	2%	-9%	2.9µM*
CC(C)(C)c1ccc(S(=O)(=O)Nc2ccc(C(O)(C(F)(F)F)C(F)(F)F)cc2)cc1	18µM*	-17	16µM*	21µM*	/	16µM*
C/C(=N\NC(=O)c1cccnc1)c1ccc(OC2OCCOC2Oc2ccc(/C(C)=N/NC(=O)c3cccnc3)cc2)cc1 (stereo unspecified)	0%	30	?	-3%	4%	21µM*
CCOc1cc(C(=O)OCc2cc(=O)n3nc(C4CC4)sc3n2)cc(OCC)c1OCC	/	/	?	/	/	21µM*
COc1ccc(NC(=O)COc2ccccc2C)cc1S(=O)(=O)N1CCCCC1	-3%	-22	?	-16%	?	8.2µM*
O=C(c1cccc(F)c1)N1CCC2(CCCN(c3ccccc3)C2)CC1	/	/	-1%	/	/	?
CCC(C(=O)NCCCN1CCN(C)CC1)n1nc(C)c2sc3ccccc3c2c1=O (stereo unspecified)	-9%	-1	2%	0%	17%	8%
CCC(CCNC(=O)c1ccccc1)(CCNC(=O)c1ccccc1)[N+](=O)[O-]	6%	-15	-19%	9%	/	-9%
COc1ccc(-c2ccc(CN3C(C)C(=O)N(Cc4cn(CCC5OCCCO5)nn4)CCS3(=O)=O)cc2)cc1 (stereo unspecified)	-1%	14	16µM*	-3%	/	18µM*
Cc1ccc(Nc2nnc(SCC(=O)c3ccc(Br)s3)s2)c(C)c1	1%	?	-7%	-2%	9%	?
COCc1ccc(-c2c(-c3ccsc3)oc(=O)c3cc(OC)c(OC)cc23)cc1	-2%	8	?	-1%	?	21µM*
CCc1ccc(C2=CC(c3cccc(Br)c3)n3nnnc3N2)cc1 (stereo unspecified)	/	/	18µM*	/	/	15µM*
Cc1cc(C(C)(C)C)cc(CN2CCN(S(=O)(=O)c3cccs3)CC2)c1O	-3%	-13	-6%	0%	/	0.18µM*
Cc1ccc(S(=O)(=O)Nc2ccc3nc(C)sc3c2)c(C)c1	-17%	12	?	0%	-1%	15µM*
CS(=O)(=O)N1CCCCC1c1cc(C(=O)Nc2ccccc2Cl)no1 (stereo unspecified)	10%	?	-22%	7%	/	-27%
CC(C)(C)NS(=O)(=O)c1ccc2[nH]c3c(c2c1)CCCCC3	-26%	-21	?	-22%	?	?
CCCCCCOc1ccc(N2C(=O)CC(SC(=NCC)NCC)C2=O)cc1 (stereo unspecified)	2%	0	-5%	-2%	4%	-1%
Cn1cc(/C=C/c2cc[n+](C)cc2)c2cc(Cl)ccc21	-15%	-60*	0.65µM*	?	?	0.73µM*
CCOc1ncccc1C(=O)NNC(=O)CSc1ccc(Cl)cc1	-2%[9.24 µM]	-23	?	2%	?	?
O=C(Nc1cccc(Cl)c1)N1CCN2C(=O)c3ccccc3C12c1ccccc1 (stereo unspecified)	?	-58*	?	?	?	18µM*
O=[N+]([O-])c1ccc(NC(=S)NCC(c2cccnc2)N2CCOCC2)cc1 (stereo unspecified)	-2%	6	?	4%	4%	?
COc1ccc(Cl)cc1-c1cc(C(=O)NCc2cccc(Cl)c2)[nH]n1	?	-15	?	?	/	?
CCN(CC)C(=O)Nc1ccc(OCC(O)CNC(C)(C)C)c(C(C)=O)c1 (stereo unspecified)	/	/	2%	/	/	-10%
COc1ccc2[nH]c(=O)c(CN(C(=O)c3cccnc3)c3cc(C)ccc3C)cc2c1	-1%	-5	8%	-1%	?	-3%
COc1cccc(C(=O)NCC2CCCN(C(=O)Cc3cccc(C)c3)C2)c1OC (stereo unspecified)	1%	20	?	2%	/	?
CCC(O)c1cc2c(cc1NC(=O)c1ccccc1F)OCCO2 (stereo unspecified)	/	/	-14%	/	/	?
CCn1cc(CN2CCCC(C(=O)Nc3cccc(-c4cc5ccccc5[nH]4)c3)C2)c(C)n1 (stereo unspecified)	21µM*	-53*	23µM*	?	0%	?
